Inconclusive results are not listed. Some structures have more than one record in an assay (separate samples or runs), and their calls can disagree. Activity calls are given as the source filed them. How the source made its calls: active means hit-call score of the fitted dose curve at least 0.9, where 1 is the maximum; inconclusive means response in the unintended direction; inactive means score below 0.9.

Sequence of Steroid hormone receptor ERR1 (Homo sapiens) (P11474 whole entry, looked up): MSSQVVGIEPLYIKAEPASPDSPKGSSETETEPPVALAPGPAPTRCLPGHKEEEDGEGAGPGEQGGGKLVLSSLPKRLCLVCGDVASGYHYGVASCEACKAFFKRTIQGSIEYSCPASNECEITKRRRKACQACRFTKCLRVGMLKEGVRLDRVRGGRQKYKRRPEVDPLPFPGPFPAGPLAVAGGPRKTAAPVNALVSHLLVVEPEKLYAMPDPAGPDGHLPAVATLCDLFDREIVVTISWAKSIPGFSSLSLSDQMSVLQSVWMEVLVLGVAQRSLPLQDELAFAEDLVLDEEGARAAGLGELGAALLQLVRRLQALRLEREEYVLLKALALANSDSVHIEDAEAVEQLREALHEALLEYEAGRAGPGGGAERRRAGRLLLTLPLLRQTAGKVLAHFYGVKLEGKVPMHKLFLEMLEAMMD

The target of this assay is Steroid hormone receptor ERR1 (Homo sapiens) (UniProt P11474). Description: ATG_ERRa_TRANS: Attagene TRANS-FACTORIAL HepG2 Assay for human Estrogen-Related Receptor alpha (ERRa) (AID 2282971). As to conditions: HepG2 Attagene TRANS reporter, ERRa transactivation. The protocol:
ATG_TRANS is a cell-based, multiplexed-readout assay that uses HepG2, a human liver cell line, with measurements taken at 24 hours after chemical dosing in a 24-well plate.ATG_ERRa_TRANS is one of 30 assay component(s) measured or calculated from the ATG_TRANS assay. It is designed to make measurements of mRNA induction, a form of inducible reporter, as detected with fluorescence intensity signals by Reverse transcription polymerase chain reaction (RT-PCR) and Capillary electrophoresis technology.Data from the assay component ATG_ERRa_TRANS was analyzed into 1 assay endpoint. This assay endpoint, ATG_ERRa_TRANS, was analyzed in the positive analysis fitting direction relative to DMSO as the negative control and baseline of activity. Using a type of inducible reporter, measures of mRNA for gain-of-signal activity can be used to understand the reporter gene at the transcription factor-level as they relate to the gene ESRRA. Furthermore, this assay endpoint can be referred to as a primary readout, because this assay has produced multiple assay endpoints where this one serves a reporter gene function. To generalize the intended target to other relatable targets, this assay endpoint is annotated to the nuclear receptor intended target family, where the subfamily is steroidal.
Human liver HepG2 cells are transiently transfected with multiple reporter transcription units (MRTUs) in 6-well plates using FuGene 6 reagent (Roche; 3 ml FuGene/1 mg DNA). The MRTU constructs are regulated by a cis-regulating element (promoter). […] A major difference between the CIS and TRANS system is that in CIS activities of endogenous TFs are measured, whereas the TRANS assay evaluates changes in activities of exogenous, chimeric NR-Gal4 proteins. […] At the end of 24 hour incubation, total RNA was isolated using TriZol reagent (Invitrogen). The isolated RNA is then reverse-transcribed using oligo(dT) primer and Mo-MLV reverse transcriptase (Invitrogen) with DNAse I (Ambion) treatment for 30 min. The one-tenth of the produced cDNA was amplified by PCR using Taq DNA polymerase (Invitrogen) and two reporter sequence-specific primers. The PCR products were fluorescently labeled by primer extension with 6-arboxyfluorescein (6-FAM) 5'-labeled reporter sequence-specific primer (2 min at 95 C, 20 s at 68 C and 10 min at 72 C) and these products were digested with 5U of HpaI (New England Biolabs) for 2h at 37 C. The fragments were purified using Qiaquick PCR columns (Qiagen), analyzed on an ABI 3130xL genetic analyzer (Applied Biosystems) with peak positions identified by using a set of X-rhodamine (ROX)-labeled MapMarker1000 molecular weight standards (BioVentures). The raw capillary electrophoresis data was processed using Attagraph software (Attagene).
As for `O=C(/C=C/c1ccc(O)cc1)CC(=O)/C=C/c1ccc(O)cc1`, the call was inactive.

Take `O=C(O)c1ccccc1C(c1ccc(O)cc1)c1ccc(O)cc1`: the molecule was called inactive.

Regarding `NC(=O)N1C(=O)C(C(=O)c2cc(Cl)cs2)c2cc(F)c(Cl)cc21` (stereo not drawn), the call was inactive.

As for `COCC(C)OCC(C)O` (stereo not drawn), the outcome was inactive.

With `CCCCCCCCOC(=O)CCCCCCCCC(=O)OCCCCCCCC`, the molecule was called inactive.

In the case of `COCC(C)O` (stereo not drawn), the outcome was inactive.

What is called AC50 is the concentration giving half of the maximal activity seen. With `CCCCCCCCCCCCCC[N+](C)(C)C`, the AC50 is 25.7 µM (active) and the molecule was called inactive.

For `N#C[C@@H]1CC(F)(F)CN1C(=O)CNC1CC2CCC(C1)N2c1ncccn1` (stereo partly drawn), the molecule was called inactive.

As to `Cc1ccc(S(=O)(=O)O)c(C)c1`, the molecule was called inactive.

With `c1ccc2c(c1)ccc1ccccc12`, the molecule was called inactive.

Consider `NCC(F)(F)C(F)(F)C(F)(F)C(F)(F)C(F)(F)C(F)(F)C(F)(F)F`, for which the molecule was called inactive.

On to `Cc1cc(CCN2CCN(c3nsc4ccccc34)CC2)cc2c1NC(=O)CC2(C)C`, for which the molecule was classed as inactive.

Consider `CC(=O)CC(C)(C)O`, for which the molecule was classed as inactive.

Consider `CCCCCCCCCCCCN1CCCC1=O`, for which the molecule was classed as inactive.

Turning to `CCN(CC)CCNc1ccc(CNC=O)c2sc3ccc(OC)cc3c(=O)c12`, the molecule was called inactive.

For `CN1CCN(c2ccccc2/C=C2\SCCN(c3ccc(Cl)c(Cl)c3)C2=O)CC1`, the outcome was inactive.

On to `OC1CCC(C2CCCCC2)CC1` (stereo not drawn), for which the outcome was inactive.

For `CCCCC[C@H](O)CC(=O)CCc1ccc(O)c(OC)c1`, the molecule was called inactive.

As for `CCCCCCC(=O)O`, the outcome was inactive.

For `CCC(=C(c1ccc(O)cc1)c1ccc(OCCN(C)C)cc1)c1ccccc1`, the outcome was inactive.

`CCCCOCCO`: the call was inactive.

Regarding `CCCOC(=O)c1ccc(O)cc1`, the call was inactive.
